# Measurements: PubChem BioAssay (NCI)
# This is part of a sample that, as a whole, favours compounds with a hit. Of some 83,000 tested, about 20% had one in any assay.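 Activity criterion: percent growth below 10, measured after cells in 96-well plates were exposed to a single compound concentration for 48 hours.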 Values without a mark were called inactive. Calls of active or inactive are those of the source.
# Test system: OVCAR-4 ovarian
# Test: NCI-60 one-dose screen, 48 h (100 = growth as untreated, 0 = no growth, -100 = all killed)
# Details: 10 µM unless noted
# Description: Growth inhibition of the OVCAR-4 human tumor cell line is measured as a screen for anti-cancer activity. Cells are grown in 96 well plates and exposed to the test compound for 48 hours. Compounds are tested at a single concentration, which is 10^-5 M for most compounds. The reported endpoint is percent growth (GI% or GIPRCNT), where numbers from 0 - 100% represent growth inhibition, and numbers from -100% - 0 represent cell death. For example, a value of 40 represents 60% growth inhibition. A value of 0 means no net growth occurred over the course of the experiment. A value of -40 indicates 40% of cells at the beginning of the experiment died by the end of the experiment. A value of -100 means all cells are dead at the end of the experiment.
# NCI-60 Human Tumor Cell Lines Screen was performed using the standard one-dose NCI protocol, which is described in more detail at https://dtp.cancer.gov/discovery_development/nci-60/default.htm.
# Compounds with GIPRCNT values below 10 were considered active. Activity score was based on GIPRCNT using the following formula: […]
# Score is 0 for GIPRCNT values of 100 or above, 50 for GIPRCNT values of 0, and 100 for GIPRCNT values of -100.
row,Structure (SMILES),growth
1,Cc1nc2scc(-c3ccccc3)n2c(=O)c1CCO,93.8%
2,NC(=O)c1cccc(N2Cc3ccccc3OC3=C2C(=O)c2c(O)ccc(O)c2C3=O)c1,-93.5% (active)
3,CCn1c(=O)c2c(=O)c3c4c(oc3oc2c2ccccc21)C(=O)c1ccccc1C4=O,-99.5% (active)
4,O=C(CSc1nc(-c2ccc(Cl)cc2)cn1-c1ccc(Cl)cc1)c1ccc(Br)cc1,9.78% (active)
5,Cc1cc(N/C=c2\sc3ncnn3c2=O)no1,106%
6,CC[C@H](C)[C@@H]1NC(=O)[C@H]([C@@H](C)O)NC(=O)C(Cc2ccccc2)NC(=O)[C@@H]2CCCN2C(=O)C(C(C)C)NC(=O)C(Cc2ccccc2)NC(=O)CNC(=O)[C@@H]2CCCN2C1=O (stereo not given in full),60%
7,COc1ccc(OC)c(-c2ccc(-c3ccccc3N)c3[nH]c4ccccc4c23)c1,69.6%
8,COc1ccc(NC(=O)CSc2nc3ccccc3c(=O)n2Cc2cc(OC)c(OC)c(OC)c2)cc1,82.8%
9,O=C(/C=C/CN1CCOCC1)Nc1cc2c(Nc3cccc(Cl)c3F)ncnc2cc1OCCOC(F)F,82.4%
10,CCOc1ccc(/C=C/C=N/NC(N)=S)cc1,73.2%
11,CC/C=C\C[C@H](O)C/C=C1/C(=O)C(Cl)=C[C@@H]1C/C=C\CCCC(=O)OC,-47.3% (active)
12,Cn1c(C(N)=O)cc2c1-c1nc(NC3CCCCC3)ncc1CCC2,93.4%
13,CC1CCc2c(sc(NC(=O)CSc3nnc4ccccn34)c2C(N)=O)C1 (stereo not given),114%
14,CC(C)C[C@H](NC(=O)Cn1ccc(NCc2ccccc2)cc1=O)B(O)O,48.2%
15,CCCCC(N)(C(=O)O)C1CCCC1 (stereo not given),103%
16,CN1CCN(CCCOc2ccc3nc(Nc4ccc(C(F)(F)F)c(Cl)c4)ccc3c2)CC1,41.7%
17,CCC#CC[C@H]1C/C=C2/C(=O)C=C[C@@H]2C/C=C\CCCC(=O)O1,40.1%
18,CC(=O)OCC1OC(OCC2OC(OC(C)=O)C(OC(C)=O)C(OC(C)=O)C2OC(C)=O)C(OC(C)=O)C(OC(C)=O)C1OC(C)=O (stereo not given),107%
19,COc1cc(Cn2c(SCC(=O)Nc3ccc(Cl)cc3)nc3ccccc3c2=O)cc(OC)c1OC,53.4%
20,Nc1c(C(=O)Nc2cccc(Cl)c2Cl)sc2nc3c(cc12)C(=O)CCC3,104%

row,Structure (SMILES),growth
1,O=c1c2cccc3c(Nc4ccc(F)cc4)ccc(c32)c2nc3ccccc3n12,76%
2,O=C(Nc1ccc(I)cc1)c1cccc([N+](=O)[O-])c1O,19.1%
3,CC(Br)C(Br)c1cc2c(cc1Br)OCO2 (stereo not given),105%
4,CCCS(=O)(=O)c1nc(NC2CC2)cc(-c2ccc3c(ccn3C3CC(C)(C)NC(C)(C)C3)c2)n1,-70.6% (active)
5,CC1=NN2C(=NC3=C(CCC/C3=C\c3ccc(Cl)cc3)C2c2ccc(Cl)cc2)S1 (stereo not given),86.8%
6,Nc1nc(-c2ccccc2)cs1,102%
7,COc1cccc(C2CC(=O)Nc3c2c(C)nn3-c2nc3ccccc3[nH]2)c1OC (stereo not given),74.4%
8,COc1ccc(/C=C\c2cc(OC)c(OC)c(OC)c2)c(NS(=O)(=O)c2ccc(C(C)(C)C)cc2)c1O,28.2%
9,COc1cc(OC)c(C(=O)/C=C/c2ccc(C#N)cc2)c(OC)c1,32.8%
10,Cc1ccc2nc(SCn3nnc4ccccc4c3=O)[nH]c2c1,78.4%
11,CNC(=O)c1cc(Oc2ccc3c(c2)sc2nc(-c4ccc(Cl)cc4)cn23)ccn1,55.2%
12,Clc1ccc2c(c1)NC1(CCSc3ccccc31)n1nccc1-2 (stereo not given),103%
13,C=CC(=O)N[C@H](/C=C/C(=O)OCC)Cc1ccc(-c2cc(Cl)cc(Cl)c2)cc1,83.6%
14,Cc1cc(C)c(S(=O)(=O)N2CCN(c3cc4c(cc3F)c(=O)c(C(=O)O)cn4C3CC3)CC2)c(C)c1,75.6%
15,CC(C)(C)c1cc(-c2nc3ccc(N4CCN(CCO)CC4)cc3[nH]2)cc(C(C)(C)C)c1O,76.7%
16,COc1cccc2cc(-c3cc4ccccc4[nH]3)/c(=N/C(=S)Nc3ccccc3)oc12,40.7%
17,Cc1nc2sccn2c1-c1csc(Nc2ccccc2Cl)n1,47.3%
18,Cc1ccc(Nc2ncnc3c2sc2ncccc23)cc1,109%
19,NC(CC(N)C(=O)O)C(=O)O (stereo not given),99.2%
20,COc1ncc(-c2ccc3ncnc(Nc4cccc(Cl)c4)c3c2)cc1NS(=O)(=O)C1CC1,34.8%
